The values below come from the antibiotic and cytotoxicity screens of Wong et al. (2023).

Molecules are shown by their SMILES. About 1,500 (3.8%) of roughly 39,000 compounds were called active. For the sample, actives were picked, then their nearest neighbours and some compounds at random.

The test system of this assay is HSkMC (human skeletal muscle cells). The assay is described as follows: cytotoxicity call (relative viability < 0.9). To be noted: 10 µM.
In the case of `O=C(Nc1ccc(-c2nc3ccc(NC(=O)c4ccc(NC(=O)c5cccc6ccccc56)cc4)cc3[nH]2)cc1)c1ccc(NC(=O)c2cccc3ccccc23)cc1`, the cytotoxicity call was “inactive”.
Then `CC(=O)N(C)C[C@H]1Oc2ncc(C#CC(C)(C)O)cc2C(=O)N([C@H](C)CO)C[C@H]1C`, with “inactive”; and `COc1ccccc1C(=O)Nc1ccc2c(c1)C(=O)N(C)[C@H]1CC[C@H](CC(=O)NCc3ccc(Cl)c(Cl)c3)O[C@@H]1CO2`, with “inactive”; and `C[C@H](CO)N1C[C@H](C)[C@H](CN(C)Cc2ccc(Oc3ccccc3)cc2)Oc2ccc(NS(=O)(=O)c3ccc(Cl)cc3)cc2CC1=O`, with “active”.
For `C[C@@H]1CN([C@H](C)CO)C(=O)c2cc(NC(=O)Nc3ccc(F)cc3)ccc2O[C@@H]1CN(C)Cc1ccc(-c2ccccc2)cc1`, the cytotoxicity call was “active”.
The same measure for `Cc1noc(C)c1S(=O)(=O)N(C)C[C@H]1OCc2cnnn2CCCC(=O)N([C@H](C)CO)C[C@H]1C`: “inactive”; for `C[C@H]1CN([C@@H](C)CO)C(=O)c2ccccc2-c2ccccc2CO[C@@H]1CN(C)C(=O)Nc1cccc(F)c1`: “inactive”; for `C1CCC(C(CC2CCCCN2)C2CCCCC2)CC1.O=C(O)C=CC(=O)O` (stereo not given): “active”.
As to `C[C@@H]1CCCCO[C@@H](CN(C)S(=O)(=O)c2ccc(Cl)cc2)[C@@H](C)CN([C@@H](C)CO)C(=O)c2cc(NS(=O)(=O)c3ccc(F)cc3)ccc2O1`, the cytotoxicity call is “inactive”.
The same measure for `Cc1noc(C)c1S(=O)(=O)Nc1ccc2c(c1)C(=O)N([C@H](C)CO)C[C@H](C)[C@@H](CN(C)S(C)(=O)=O)OCCCC[C@H](C)O2`: “inactive”; for `CCCCC1C(=O)N(c2ccccc2)N(c2ccc(O)cc2)C1=O` (stereo not given): “inactive”; for `COc1ccc2c3c(n(c2c1)C)[C@@H](CO)N(C[C@]13CN(Cc2cccc(c2)F)C1)C(=O)C1CCOCC1`: “active”.
Then `COc1ccc(NC(=O)Nc2ccc3c(c2)C(=O)N([C@@H](C)CO)C[C@H](C)[C@@H](CN(C)Cc2ccc(C(F)(F)F)cc2)O3)cc1`, with “inactive”.
Then `C[C@@H]1CN([C@H](C)CO)C(=O)c2cc(NC(=O)Nc3ccc(C(F)(F)F)cc3)ccc2O[C@@H](C)CCCCO[C@H]1CN(C)Cc1ccc2c(c1)OCO2`, with “active”; and `COc1ccccc1CNC(=O)C[C@@H]1C[C@H]2c3cc(NC(=O)c4ccc5c(c4)OCO5)ccc3O[C@H]2[C@@H](CO)O1`, with “inactive”; and `C[C@H](CO)N1C[C@H](C)[C@H](CN(C)CC2CC2)Oc2ccc(NS(=O)(=O)c3cccs3)cc2C1=O`, with “inactive”.
For `C[C@@H]1CN([C@@H](C)CO)C(=O)c2c(c3ccccc3n2C)-c2ccccc2CO[C@@H]1CN(C)C(=O)Nc1cccc(Cl)c1Cl`, the cytotoxicity call is “inactive”.
For `C[C@H](O)C#Cc1ccc2c(c1)O[C@@H](CN(C)C(=O)Cc1ccccn1)[C@H](C)CN([C@H](C)CO)S2(=O)=O`, the cytotoxicity call was “inactive”.
The same measure for `C[C@@H]1CN([C@H](C)CO)C(=O)c2cccc(NC(=O)Nc3ccc(C(F)(F)F)cc3)c2O[C@@H]1CN(C)C(=O)Nc1cccc2ccccc12`: “active”; for `C[C@@H]1CCCCO[C@H](CN(C)C(=O)NC2CCCCC2)[C@H](C)CN([C@H](C)CO)C(=O)c2cc(NC(=O)Nc3ccc(C(F)(F)F)cc3)ccc2O1`: “active”; for `C[C@@H]1CN([C@H](C)CO)C(=O)Cc2cc(NC(=O)CCCCCC(=O)Nc3ccccc3N)ccc2O[C@@H]1CN(C)C(=O)Nc1ccc(F)cc1`: “inactive”.
The same measure for `COCC(=O)Nc1ccc2c(c1)C(=O)N(C)C[C@@H](OC)[C@@H](C)CN(C(=O)Cc1cccnc1)[C@H](C)CO2`: “inactive”; for `Cn1cc(N2C[C@]3(COCCN(C(=O)C4CC4)C3)OCC2=O)cn1`: “inactive”; for `C[C@H]1CN([C@@H](C)CO)C(=O)c2cc(NC(=O)C3CCCCC3)ccc2O[C@@H]1CN(C)Cc1ccc(Cl)c(Cl)c1`: “inactive”.
The same measure for `NCc1ccc2nsnc2c1`: “inactive”.
For the compound `C[C@@H]1CCCCO[C@H](CN(C)CC2CC2)[C@@H](C)CN([C@H](C)CO)C(=O)c2cc(NC(=O)CCC(F)(F)F)ccc2O1`, the cytotoxicity call was “inactive”.
Then `CC(C)(C)[S@@](=O)N1Cc2cc(C(=O)NCCc3ccncc3)nc(-c3cccc(-c4ccc(C#N)cc4)c3)c2[C@H]1CCO`, with “inactive”.
The same measure for `COc1ccc(NC(=O)N(C)C[C@H]2Oc3ccc(NC(=O)CCCCCC(=O)Nc4ccccc4N)cc3C(=O)N([C@@H](C)CO)C[C@@H]2C)cc1`: “inactive”; for `COc1ccc(S(=O)(=O)N2CC(NC(=O)Cn3ccc(=O)n(C)c3=O)C2)cc1`: “inactive”; for `CCN(CC)c1ccnc([C@H]2COCCN2)n1`: “inactive”.
With `C[C@H](CO)N1C[C@H](C)[C@@H](CN(C)S(=O)(=O)c2ccccc2)Oc2ncc(C#Cc3ccccc3F)cc2C1=O`, the cytotoxicity call is “inactive”.
The same measure for `O=C(CN1CCOCC1)NCC[C@H]1CC[C@H](NC(=O)c2ccccc2F)[C@@H](CO)O1`: “inactive”.
Take `C[C@@H]1CN([C@H](C)CO)C(=O)c2cccc(NC(=O)CCCCCC(=O)Nc3ccccc3N)c2O[C@H]1CN(C)C(=O)Nc1ccccc1`: the cytotoxicity call was “inactive”.
Then `CN1C(=O)c2cc(NC(=O)C3CCOCC3)ccc2OC[C@@H]2O[C@@H](CC(=O)NCc3ccccc3F)CC[C@@H]21`, with “inactive”.
Then `C[C@H](CO)N1C[C@H](C)[C@@H](CN(C)Cc2ccc(Cl)c(Cl)c2)Oc2ccc(NS(=O)(=O)c3ccccc3)cc2C1=O`, with “inactive”; and `C[C@@H]1CCCCO[C@@H](CN(C)Cc2ccc(C(=O)Nc3ccccc3N)cc2)[C@@H](C)CN([C@H](C)CO)C(=O)c2cc(NC(=O)Nc3ccc4c(c3)OCO4)ccc2O1`, with “inactive”.
The same measure for `C[C@@H]1CN([C@H](C)CO)C(=O)Cc2cc(NS(=O)(=O)c3ccccc3)ccc2O[C@@H]1CN(C)Cc1ccc(-c2ccccc2)cc1`: “inactive”.
Consider `C[C@@H]1CN([C@@H](C)CO)C(=O)Cc2cc(NC(=O)Nc3ccccc3)ccc2O[C@@H]1CN(C)Cc1ccc(-c2ccccc2)cc1`, for which the cytotoxicity call was “inactive”.
For `C[C@H]1CN([C@@H](C)CO)C(=O)c2cccc(NC(=O)NC3CCCCC3)c2O[C@H]1CN(C)C(=O)Nc1ccc(C(F)(F)F)cc1`, the cytotoxicity call is “active”.
Then `OCc1cn(-c2ccccc2)nn1`, with “inactive”; and `Cc1ccc(S(=O)(=O)Nc2ccc3c(c2)C(=O)N([C@@H](C)CO)C[C@H](C)[C@@H](CN(C)Cc2ccc(Oc4ccccc4)cc2)O3)cc1`, with “inactive”; and `C[C@@H]1CCCCO[C@@H](CN(C)C(=O)Cc2ccccc2)[C@@H](C)CN([C@@H](C)CO)C(=O)c2cc(NS(=O)(=O)c3ccc(F)cc3)ccc2O1`, with “inactive”.
Consider `C[C@H](CO)N1C[C@H](C)[C@H](CN(C)S(=O)(=O)c2cn(C)cn2)Oc2c(NC(=O)c3cnccn3)cccc2C1=O`, for which the cytotoxicity call is “inactive”.
For the compound `CCCCCCc1ccc(O)cc1O` [listing 1 of 2 here], the cytotoxicity call is “active”.
The same measure for `CCCCCCc1ccc(O)cc1O` [listing 2 of 2 here]: “active”; for `O=C(C[C@@H]1CC[C@H]2[C@@H](COC[C@@H](O)CN2S(=O)(=O)c2ccc(Oc3ccccc3)cc2)O1)NC1CCC1`: “inactive”; for `C[C@H](CO)N1C[C@H](C)[C@@H](CN(C)Cc2ccc(C(F)(F)F)cc2)Oc2c(NC(=O)Nc3ccc(C(F)(F)F)cc3)cccc2C1=O`: “inactive”.
`COC1=CC(=O)c2ccccc2C1=O`: the cytotoxicity call was “inactive”.
Regarding `Cc1noc(C)c1S(=O)(=O)Nc1ccc2c(c1)C(=O)N([C@H](C)CO)C[C@H](C)[C@H](CN(C)C(=O)Nc1ccc3c(c1)OCO3)O2`, the cytotoxicity call was “inactive”.
Then `Cc1ccc(S(=O)(=O)Nc2ccc3c(c2)C(=O)N([C@H](C)CO)C[C@H](C)[C@H](CN(C)Cc2ccc(Cl)c(Cl)c2)OCCCC[C@H](C)O3)cc1`, with “inactive”; and `COC(=O)[C@]12CCC(C)(C)C[C@H]1[C@H]1C(=O)C=C3[C@@]4(C)C=C(C#N)C(=O)C(C)(C)[C@@H]4CC[C@@]3(C)[C@]1(C)CC2`, with “active”.
In the case of `C[C@H]1CN([C@@H](C)CO)C(=O)c2cccc(NC(=O)Nc3ccccc3)c2O[C@@H]1CN(C)Cc1ccc(C(F)(F)F)cc1`, the cytotoxicity call was “active”.
The same measure for `O=c1c(O)cc(C2Oc3cc(O)cc(O)c3CC2O)cc2c(C3Oc4cc(O)cc(O)c4CC3O)cc(O)c(O)c12` (stereo not given): “inactive”; for `C[C@H]1CN([C@@H](C)CO)C(=O)c2cc(NC(=O)Nc3ccc(C(F)(F)F)cc3)ccc2O[C@H]1CN(C)Cc1ccc(C(=O)Nc2ccccc2N)cc1`: “active”; for `C[C@H](CO)N1C[C@H](C)[C@@H](CN(C)Cc2ccc(C(F)(F)F)cc2)OCCCC[C@H](C)Oc2ccc(NS(=O)(=O)c3ccc(F)cc3)cc2C1=O`: “inactive”.
In the case of `C[C@H](CO)N1C[C@H](C)[C@@H](CN(C)Cc2ccc(Oc3ccccc3)cc2)Oc2ccc(NC(=O)Nc3ccc(C(F)(F)F)cc3)cc2CC1=O`, the cytotoxicity call was “active”.
Regarding `COc1ccc(NC(=O)Nc2ccc3c(c2)CC(=O)N([C@@H](C)CO)C[C@H](C)[C@@H](CN(C)C(=O)Nc2ccc(C(F)(F)F)cc2)O3)cc1`, the cytotoxicity call is “inactive”.
Regarding `NC(=O)NCC#Cc1ccc2c(c1)[C@]1(C(=O)N2)[C@H](c2ccc(OCCO)cc2)N2[C@H](c3ccccc3)[C@H](c3ccccc3)OC(=O)[C@H]2[C@@H]1C(N)=O`, the cytotoxicity call is “inactive”.
The same measure for `Cc1ccc(S(=O)(=O)Nc2ccc3c(c2)C(=O)N([C@@H](C)CO)C[C@H](C)[C@@H](CN(C)C(=O)Nc2ccc(F)cc2)OCCCC[C@H](C)O3)cc1`: “inactive”.
Then `O=C(CCCCC(=O)N/N=C/[C@H](O)[C@@H](O)[C@@H](O)[C@H](O)C(=O)O)NO`, with “inactive”; and `CC(C)NC(=O)N(C)C[C@H]1Oc2cc(-c3ccccc3F)ccc2S(=O)(=O)N([C@@H](C)CO)C[C@H]1C`, with “inactive”; and `Cc1noc(C)c1NC(=O)Nc1ccc2c(c1)CC(=O)N([C@@H](C)CO)C[C@H](C)[C@H](CN(C)S(=O)(=O)c1cn(C)cn1)O2`, with “inactive”.
Then `Cc1ccccc1S(=O)(=O)N1C[C@H](O)COC[C@H]2O[C@@H](CC(=O)NCc3ccccc3Cl)CC[C@@H]21`, with “inactive”; and `C[C@H](CO)N1C[C@H](C)[C@@H](CN(C)C(=O)Nc2cccc3ccccc23)Oc2ccc(NC(=O)Nc3ccc4c(c3)OCO4)cc2C1=O`, with “inactive”.
As to `COC(=O)C1=CO[C@@H](O[C@@H]2O[C@H](CO)[C@@H](O)[C@H](O)[C@H]2O)[C@@H]2[C@@H](CO)C=C[C@H]12`, the cytotoxicity call was “inactive”.
The same measure for `CC(=O)OC1CCC2(C)C(CCC3C2CC(=O)C2(C)C3CC3OC4(CCC(C)CO4)C(C)C32)C1` (stereo not given): “inactive”.
As to `C/C=C(/C)C(=O)O[C@H]1[C@@H](OC(C)=O)[C@@]2(CO)[C@@H](O)C[C@@]3(C)C(=CC[C@H]4[C@@]5(C)CC[C@@H](O[C@H]6O[C@H](C(=O)O)[C@@H](O[C@H]7O[C@@H](CO)[C@@H](O)[C@@H](O)[C@@H]7O)[C@@H](O)[C@@H]6O[C@H]6O[C@@H](CO)[C@@H](O)[C@@H](O)[C@@H]6O)[C@@](C)(CO)[C@@H]5CC[C@]43C)[C@@H]2CC1(C)C`, the cytotoxicity call is “active”.
The same measure for `CCCCCCCCCCCCCCCCCCCC(=O)N[C@H]1CC[C@@]2(C)[C@@H](C1)C[C@@H](O)[C@@H]1[C@@H]2C[C@H](O)[C@]2(C)[C@@H]([C@H](C)CCC(=O)O)CC[C@@H]12`: “active”.
The same measure for `N[C@H](C(=O)O)[C@@H](OCc1ccccc1)C(=O)O`: “inactive”; for `COc1ccc(S(=O)(=O)N(C)C[C@H]2Oc3ccc(NS(=O)(=O)c4ccc(C)cc4)cc3C(=O)N([C@H](C)CO)C[C@@H]2C)cc1`: “inactive”.
